The values that follow come from PubChem BioAssay (NCI).

The panel holds about 83,000 compounds, 20% with a hit somewhere; the sample as a whole holds those more often.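 Plates (96-well) were seeded with cells, treated with compound at one concentration, and incubated for 48 hours before percent growth was determined.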 Values without a mark were called inactive. Calls of active or inactive are those of the source.

The test system of the assay is HCC-2998 colon. Briefly: NCI-60 one-dose screen, 48 h (100 = growth as untreated, 0 = no growth, -100 = all killed). The settings on record: 10 µM unless noted. How it is done:
Growth inhibition of the HCC-2998 human tumor cell line is measured as a screen for anti-cancer activity. Cells are grown in 96 well plates and exposed to the test compound for 48 hours. Compounds are tested at a single concentration, which is 10^-5 M for most compounds. The reported endpoint is percent growth (GI% or GIPRCNT), where numbers from 0 - 100% represent growth inhibition, and numbers from -100% - 0 represent cell death. For example, a value of 40 represents 60% growth inhibition. A value of 0 means no net growth occurred over the course of the experiment. A value of -40 indicates 40% of cells at the beginning of the experiment died by the end of the experiment. A value of -100 means all cells are dead at the end of the experiment.
NCI-60 Human Tumor Cell Lines Screen was performed using the standard one-dose NCI protocol, which is described in more detail at https://dtp.cancer.gov/discovery_development/nci-60/default.htm.
Compounds with GIPRCNT values below 10 were considered active. Activity score was based on GIPRCNT using the following formula: […]
Score is 0 for GIPRCNT values of 100 or above, 50 for GIPRCNT values of 0, and 100 for GIPRCNT values of -100.
For the compound `Clc1cccc(Cl)c1C1CSc2ccccc2N=C1c1ccccc1` (stereo not given), the growth is 95.4%.
Consider `CC(=O)c1cc(O)ccc1O`, for which the growth was 98.9%.
To `O=[n+]1ccn([O-])c2ccccc21` belongs 108%.
Then `CC(=O)c1ccc(C)cc1`, with 105%.
Turning to `Cc1ccc(N2C(=O)c3cccc4c(N)c(S(=O)(=O)O)cc(c34)C2=O)cc1`, the growth is 104%.
Then `NNc1ncccn1`, with 102%; and `Cc1onc(-c2c(F)cccc2Cl)c1-c1ncc(-c2ccc(Br)cc2)o1`, with 58.6%.
`CC1CCC(C)(C)c2ccccc21` (stereo not given): the growth was 96.9%.
To `N#Cc1ccc(OC(=O)Nc2c(Cl)cc(Cl)cc2Cl)cc1` belongs 110%.
Then `CN(C)Cc1ccccn1`, with 119%.
To `Cn1c2ccccc2c2nnc(NCCCCO)nc21` belongs 98%.
On to `CCNC(=O)OCCc1c2ccccc2nc2ccccc12`, for which the growth was 110%.
Then `COC1OC(C(COC(C)=O)OC(C)=O)C(OC(C)=O)C(OC(C)=O)C1OC(C)=O` (stereo not given), with 115%.
`CN(C)c1ccc(/C=C/C(=O)c2ccc(NC(N)=O)cc2)cc1`: the growth is 105%.
Then `CCC(=O)Oc1c(C)cc(O)c2ccccc12`, with 106%; and `CC(=O)c1cccc(N(C)S(=O)(=O)c2ccc(C)cc2)c1`, with 82.6%.
To `CCOc1ccc(C(=O)O)cc1` belongs 104%; to `Cc1[nH]n(-c2ccccc2)c(=O)c1C=NC(=S)C(N)=S`, 102%; to `O=C(OCc1ccccc1)n1nnc2ccccc21`, 103%.
On to `CC(=O)OC(C)c1cccc(C#N)c1` (stereo not given), for which the growth is 107%.
Then `c1ccc(-c2ccc3ccccc3c2)cc1`, with 107%; and `CC(C)c1ncc([N+](=O)[O-])n1C`, with 105%.
With `COc1ccc(Br)c(C=O)c1`, the growth was 86%.
To `O=C1C=C[C@H](O)[C@@]2(CO)O[C@@H]12` belongs 104%; to `OCC1OC(n2ccc3c2ncn2ncnc32)C(O)C1O` (stereo not given), 29.1%; to `COc1cc(C(=O)N2CCN(c3ccccc3)CC2)c2ccccc2n1`, -20.3% (active).
To `Cc1cccc2ccccc12` belongs 99.8%; to `NC(=O)c1cc2c3ccccc3ccn2c1-c1ccccc1`, -6.31% (active); to `COc1ccc(/C=C\C(=O)/C=C/c2ccc(OC)cc2)cc1`, -16% (active).
Then `CC(=O)N=c1ccc2nc3c(cc(N)c4ccccc43)oc-2c1`, with -4.32% (active); and `C=CC(C)C(C)(C)O` (stereo not given), with 106%; and `CC(=O)N(CCCCCCN(C(C)=O)C(C)=O)C(C)=O`, with 114% [100 µM].
As to `CC(C)c1ccccc1NC(=O)N1CCC(C(C)C)CC1`, the growth is 109%.
`CCCCCCCCNC(=O)C(C)C`: the growth is 115%.
To `N#C/C(=C\c1ccc(C#N)cc1)C(=O)c1ccccc1` belongs 104%; to `O=C(CCl)Nc1ccccc1SCc1cc(Cl)cc2c1OCOC2`, 99.1%.
With `CC(=O)c1cccs1`, the growth was 98.4%.
Then `C=C(C)COc1ccc(C(C)(C)C)cc1`, with 111%.
In the case of `O=C(O)CC1=CCCCC1`, the growth was 94.3%.
Then `CC(=O)NNC(=S)N/C=C/c1c(C)ccc([N+](=O)[O-])c1[N+](=O)[O-]`, with 107%.
